Screens from PubChem BioAssay.
Only some compounds are listed: those with a hit (about 8.3% of all), similar ones and a draw of the others.
Giardia killer: Small Molecules that selectively kill Giardia lamblia: qHTS; Giardia lamblia trophozoite viability; activity change, % at 7.66 µM, hits read low; actives 0.15% (n = 340,000); AID 540267, 2011; in the data active means activity change below about -80%; inconclusive means between about -30% and that limit;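 further: parasites exposed to compound for two days anaerobically before the ATP read; on the % scale 0 is the no-effect control and ±100 the full control effect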
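Killing of trophozoites was scored by loss of ATP luminescence after a 48 hrs anaerobic exposure to compounds at 37 deg C, using 100 cells per well.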
Chronic BCR inh: qHTS Assay to Find Inhibitors of Chronic Active B-Cell Receptor Signaling; ABC-DLBCL IkBa-CBG/CBR reporter, luminescence ratio, 4 h; Potency, µM (titrated, usually from 46.1 µM), for inactives: at the top dose activity change, negative = inhibition, hits mostly inhibitors; actives 0.05% (n = 340,000); active means well fitted inhibition curve with a large enough effect in the signal ratio, with a control signal flat, not every such curve was filed as active; inconclusive means small, poorly fitted or top-dose-only effect, or effect the other way, or a change in a side signal; the % refers to the signal ratio;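 further: potency means the concentration at half of the fitted maximal effect; plate controls were basal doxycycline-induced cells for no effect and cells given 10 µM MG132 for full effect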
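Doxycycline induced both beetle luciferases in TMD8 lymphoma cells; IKK-driven degradation limits the IkappaBalpha-fused green signal, while red luminescence normalises for cell number and nonspecific effects. Compounds tested up to 46 uM, 4 hrs.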
RORgamma inh: qHTS for inhibitors of ROR gamma transcriptional activity; Nuclear receptor ROR-gamma (Mus musculus), P51450; Drosophila S2 Gal4-RORgamma UAS-luciferase reporter, 20 h; Potency, µM (titrated, usually from 53.6 µM), for the others: top-dose activity change, negative = inhibition, usual class: inhibitors; actives 5.4% (n = 310,000); AID 2551, 2010; further: potency means the concentration at half of the fitted maximal effect; on the % scale 0 is the no-effect control and ±100 the full control effect; nearly all actives have a fitted effect of over 60% in size
Target sequence (P51450 whole entry, looked up, the tested form may be a part): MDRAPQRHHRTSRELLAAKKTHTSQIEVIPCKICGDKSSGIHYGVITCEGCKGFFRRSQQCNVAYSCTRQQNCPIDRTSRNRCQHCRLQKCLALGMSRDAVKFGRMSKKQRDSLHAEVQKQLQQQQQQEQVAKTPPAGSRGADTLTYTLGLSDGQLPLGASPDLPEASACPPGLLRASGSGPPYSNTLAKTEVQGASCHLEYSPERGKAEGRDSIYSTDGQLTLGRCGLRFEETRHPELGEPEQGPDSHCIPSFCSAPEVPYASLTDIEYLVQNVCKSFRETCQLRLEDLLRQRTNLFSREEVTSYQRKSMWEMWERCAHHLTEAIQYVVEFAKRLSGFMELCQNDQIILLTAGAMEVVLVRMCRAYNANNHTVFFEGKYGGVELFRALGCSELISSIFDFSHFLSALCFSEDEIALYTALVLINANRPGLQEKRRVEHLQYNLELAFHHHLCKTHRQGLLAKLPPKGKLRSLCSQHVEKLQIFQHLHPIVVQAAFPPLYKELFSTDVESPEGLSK
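Luminescence from a UAS-regulated Photinus luciferase reporter in stably transfected Drosophila Schneider cells is measured; decreased signal marks ROR gamma inhibition. Fusion expression is induced by 700 uM copper sulfate for 20 hr.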
VP16 counter: VP16 counterscreen qHTS for inhibitors of ROR gamma transcriptional activity | actives 3.5% (n = 310,000) | Potency, µM (series often up to 53.6 µM), inactives show top-dose activity, negative = inhibition, hits mostly inhibitors | Drosophila S2 Gal4-VP16 UAS-luciferase, luminescence, 20 h;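 further: Gal4-VP16 expression switched on by copper sulfate through the metallothionein promoter; potency means the concentration at half of the fitted maximal effect; on the % scale 0 is the no-effect control and ±100 the full control effect; nearly all actives have a fitted effect of over 50% in size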
MCF10A rereplic: A quantitative high throughput screen for small molecules that induce DNA re-replication in MCF 10a normal breast cells. AID 624296, 2012. actives 2.9% (n = 350,000). Potency, µM (series often up to 46.1 µM), for inactives: top-dose activity, positive = re-replication, actives largely listed as activators. MCF 10A DNA re-replication, Hoechst nuclear intensity, 48 h; further: potency means the concentration at half of the fitted maximal effect; % of control where 0% means no effect; nearly all actives have a fitted effect of over 50% in size
SW480 rereplic: A quantitative high throughput screen for small molecules that induce DNA re-replication in SW480 colon adenocarcinoma cells. SW480 DNA re-replication, Hoechst DNA content imaging, 48 h. Potency, µM (top dose mostly 46.1 µM), for inactives: at the top dose re-replication activation, actives largely listed as activators. actives 1.8% (n = 340,000). AID 624297, 2012; further: potency means the concentration at half of the fitted maximal effect; % of control where 0% means no effect; nearly all actives have a fitted effect of over 55% in size
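Compounds, transferred as 23 nL by pin tool, were incubated with cells for 48 hr; DNA content per nucleus was then quantified by Hoechst staining and fluorescence plate imaging.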
An asterisk follows results filed as active; ? = inconclusive; / = no result given; [ ] = remark or other dose. Unless noted, the call rests on the fitted dose curve; in most records, active means well fitted curve in the direction sought with a large enough effect; inconclusive means small, poorly fitted or top-dose-only effect, or another doubt; inactive means no such curve, though single readings can be large; an effect the other way counts as inactive or inconclusive.

SMILES | Giardia killer | Chronic BCR inh | RORgamma inh | VP16 counter | MCF10A rereplic | SW480 rereplic
Cc1nc(S(=O)(=O)N(C)c2ccccc2)c(C#N)c(C)c1Cl | -1.0 | ? | -47.5% | -24.8% | ? | 9.2µM*
COc1cc2c(cc1OC)CN(c1nc(CN3CCOCC3)nc3sc4c(c13)CCC(C)C4)CC2 (centres undefined) | 0.7 | -1.3% | 11.2µM* | ? | ? | ?
CC(C)(C)C(=O)NC(Nc1cccc2cccnc12)C(Cl)(Cl)Cl (centres undefined) | -15.0 | ? | 43.1% | ? | 20.6µM* | 23.1µM*
O=C(C1CCCCC1)N1CC(=O)N2CCc3ccccc3[C@@H]2C1 | / | / | 2.8%[16.9 µM] | -1.0%[17 µM] | 3.2% | -6.1%
Cn1cncc1C#Cc1c(-c2ccc(S(C)(=O)=O)cc2)sc2ccccc12 | 5.4 | -1.3% | / | / | ? | 0.731µM*
CCC(=O)Oc1oc(-c2ccccc2)nc1C=Nc1ccc(C)cc1 | -3.5 | 6.4% | 44.9% | -1.8% | 12.1% | -96.4%
Cc1cc(C)n2nc(C(=O)N/N=C/c3cccs3)nc2n1 | 7.5 | -0.5% | 14.7% | 3.4% | -1.5% | -1.9%
COC(=O)CC(c1ccc(F)cc1)n1c(C)ccc1C (centres undefined) | -17.3 | ? | -25.2% | -3.9% | 23.1µM* | 8.6%[1.84 µM]
Cc1nc(N)c(C#N)c(-c2cccnc2)c1-c1ccccc1 | -4.7 | -2.0% | -24.6% | -3.8% | 26.1% | -5.5%
CCS(=O)(=O)Nc1ccc(C2=NN(C(=O)c3ccco3)C(c3ccc(C)cc3)C2)cc1 (centres undefined) | 1.5 | ? | -20.7% | 17.8µM* | 2.8% | ?
CN(C(=O)Cc1csc(-c2ccccc2)n1)c1c(N)n(Cc2ccccc2)c(=O)[nH]c1=O | -8.2 | -7.3% | / | / | 6.4% | -2.0%
CCOC(=O)C1(Cc2cccc(OC)c2)CCN(Cc2cc(OC)ccc2OC)CC1 | 3.9 | 5.8% | -0.7% | 1.3% | ? | 23.1µM*
Fc1cccc(NC(=S)NCc2ccccc2Cl)c1 | 5.3 | ? | 7.08µM* | 11.2µM* | -0.5% | 9.3%
CCOc1ccccc1CNc1nnnn1C | -2.8 | -6.8% | -11.1% | -2.0% | 0.4% | -2.2%
CCN(CC)S(=O)(=O)c1ccc(-c2nnc3sc4cccc(C)c4n23)cc1 | -27.8 | -13.2% | 2.24µM* | -1.7% | 3.3% | -0.3%
O=[N+]([O-])c1cccc(-c2n[nH]c(=S)n2Cc2ccccc2)c1 | -5.6 | 0.8% | 7.08µM* | ? | 20.5% | 1.4%
C=C1C(=O)O[C@@H]2[C@@H]1CC/C(C)=C\CC[C@@]1(C)O[C@H]21 | / | / | 3.16µM* | 3.55µM* | 11.9µM* | 6.8%
Cc1ccc(-c2nc(-c3ccccc3)no2)cc1 | -3.3 | ? | 10µM* | 12.6µM* | -3.2% | -1.9%
O=C1C=C(Nc2ccc(Cl)cc2)CC(c2ccccc2)C1 (centres undefined) | -13.7 | 0.2% | ? | 0.2% | 16.4µM* | ?
Cc1ccc(C(=O)OCC(=O)NC(C)c2ccccc2)s1 (centres undefined) | -13.0 | 1.8% | / | / | -40.2% | -4.0%
CCOC(=O)/C(C#N)=C\c1ccc(O)c(OC)c1 | -17.3 | 2.0% | 15.3% | 5.8% | ? | -21.6%
CCOc1ccc(C(C)=O)cc1N1C(=O)C2C3C=CC(C3)C2C1=O (centres undefined) | 8.8 | ? | -1.0% | 4.6% | -3.4% | 8.9%
CCOc1ccc(NC(=O)CSc2nc3nc4c(cc3c(=O)n2CC)COC(C)(C)C4)cc1 | 17.5 | ? | 2.5% | -5.8% | 13.1% | -3.8%
CCOC(=O)Cc1csc(NC(=S)NC(=O)c2cccc([N+](=O)[O-])c2)n1 | 4.1 | -10.5% | 11.2µM* | ? | 0.2% | -4.9%
COc1ccc(OCC(=O)NNC(=O)c2ccccn2)cc1 | 7.3 | -6.2% | 12.6µM* | ? | 0.3% | -5.3%
SMILES | Giardia killer | Chronic BCR inh | RORgamma inh | VP16 counter | MCF10A rereplic | SW480 rereplic
Cc1ccc(Nc2nc(CSc3nnc(-c4ccncc4)n3C)cs2)cc1 | ? | 8.8% | 15.8µM* | ? | 1.5% | 10.7%
CC(=O)c1ccc(Nc2cc(C)nc3ccccc23)cc1 | 8.9 | ? | 1.8% | -3.8% | ? | 18.4µM*
Cc1ccc(O)c(N=NC2=C(O)CC(C)(C)CC2=O)c1 | 4.6 | 4.3% | 7.94µM* | 8.91µM* | ? | 16.3%
CN=c1scc(C)n1/N=C/c1ccc(O)c(O)c1O | ? | ? | 2.24µM* | 7.08µM* | ? | 20.9%
Cc1ccc(-c2csc3ncnc(N4CCN(Cc5ccccc5)CC4)c23)cc1 | -0.9 | -0.2% | ? | -1.8% | ? | 1.8%
N#CCCn1c(=O)c(CCc2ccccc2)nc2cnc(Nc3ccccc3)nc21 | / | / | -2.7% | 4.2% | / | /
O=C(CCN1CCCCC1)c1ccc2c(c1)OCO2 | -10.8 | 5.9% | 3.16µM* | 12.6µM* | ? | -0.6%[9.22 µM]
Cc1cc(C)cc(NC(=O)c2cc(C)nn2C)c1 | -6.9 | -11.9% | 15.5% | 0.9% | -0.2% | -0.4%
C/C(=N\NC(=O)c1ccccn1)c1ccc(Cl)cc1 | -10.4 | ? | ? | -28.5% | -17.4% | -7.7%
Cc1nc(-c2nc(CC(=O)NNC(=O)c3ccc(Cl)cc3)cs2)cs1 | -10.7 | 5.3% | -17.2% | 3.7% | 0.1% | -7.8%
COc1ccc(NC(=O)C2=C(C)Nc3nc(CCCO)nn3C2c2ccc(O)cc2)cc1 (centres undefined) | / | -5.8% | / | / | / | /
CS(=O)(=O)c1ccc2nc(NC(=O)CN3C(=O)NC4(CCCC4)C3=O)sc2c1 | 3.5 | 6.1% | / | / | -3.5% | -1.2%
CCc1c(C(=O)NNC(=S)NCC(C)C)csc1C | 1.9 | / | 1.78µM* | 17.8µM* | 2.9% | -3.0%
COc1ccc(C(C[N+](=O)[O-])c2c(-c3ccccc3)cc3ccccn23)cc1 (centres undefined) | 6.6 | 2.0% | -9.7% | -14.8% | 18.4µM* | ?
COc1ccc(C2/C=C\CN(C(=O)c3ccccc3)[C@H](Cc3ccccc3)C(=O)N2Cc2ccc(F)cc2)cc1 (some centres undefined) | 10.9 | 4.7% | ? | 16.3% | ? | 5.9%
CCN1C(=S)N[C@@H](c2ccccc2)C(C(=O)OC)=C1C | 1.3 | ? | 3.16µM* | ? | -2.3% | -3.6%[9.22 µM]
CN(C)c1cccc(C(=O)N(C)C2CCCN(Cc3ccccc3F)C2)c1 (centres undefined) | -0.2 | 5.0% | -18.7% | 5.0% | 9.7% | 7.5%
CCOc1ccccc1NC(=O)c1cccc(NC(=O)c2ccco2)c1 | -19.6 | ? | 18.1% | -25.0% | 6.51µM* | 7.31µM*
C/C(=N\Nc1ncc(Cl)cc1Cl)c1ccc2c(c1)OCO2 | 5.8 | ? | 7.08µM* | ? | 3.4% | 0.5%
Cc1ccc2nc(C)c(CN3CCN(c4ccc([N+](=O)[O-])cc4Cl)CC3)n2c1 | / | 5.7% | 14.1µM* | 7.08µM* | / | /
